Reference: PubChem BioAssay
Active and inactive are the calls of the source.

Assays:
[1] = system: Human papillomavirus type 1a protein E7 (residues 44-93); assay: small molecules binding HPV E7 44-93 – biochemical, small-molecule microarray, residues 44-93, 635 nm fluorescence, primary screen (AID 1108); conditions: fluorescence 635 nm, higher = more signal;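 also: E7 fragment applied at 1 µg/mL in TBST for 1 h at 4 C; score combines spot fluorescence with its signal to noise ratio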
[2] = hepatitis C replication reporter changes, two-sided – Huh7 cells, luciferase reporter, HCV replication inhibitor project, primary screen (AID 1109); conditions: Huh7 HCV replicon luciferase reporter, 48 h; higher = more signal;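 also: huh7 hepatoma cells harbouring a luciferase neomycin HCV replicon reporter; luciferase luminescence as measure of HCV replicon replication; test concentration not given here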
[3] = biological target: Left-right determination factor 2 (Homo sapiens) (UniProt O00292); assay: small molecules binding LEFTY2 protein – biochemical, small-molecule microarray, 635 nm fluorescence scan, primary screen (AID 1110); conditions: higher = more signal
[4] = biological target: Calmodulin-1 (Homo sapiens) (UniProt P0DP23); assay: small molecules binding calmodulin-1 with EGTA – biochemical, small-molecule microarray, Cy5-labelled CALM1, profiling panel (AID 1111); conditions: Cy5-CALM1 binding fluorescence, higher = more signal;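 also: labelled calmodulin applied in Tris saline Tween buffer holding calcium plus EGTA and DTT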
[5] = biological target: Calmodulin-1 (Homo sapiens) (UniProt P0DP23); assay: small molecules binding Ca-loaded calmodulin-1 – biochemical, small-molecule microarray, Cy5-labelled CALM1, plus calcium, artefact control for SMM control-protein annotation, profiling panel (AID 1112); conditions: Cy5-CALM1 binding fluorescence, higher = more signal;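 also: score merges spot fluorescence with signal to noise from triplicate slides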
[6] = probe aWnt5a binding to arrayed compounds – biochemical, biotinylated probe, 635/667 nm fluorescence, primary screen (AID 1113); conditions: small-molecule microarray, higher = more signal;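 also: score merges 667 nm fluorescence intensity with signal-to-noise per printed feature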
[7] = probe aShh binding to arrayed compounds – biochemical, biotinylated probe, 635/667 nm fluorescence, primary screen (AID 1114); conditions: small-molecule microarray, higher = more signal;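 also: probe is biotin-labelled aShh protein from a stem cell growth factor screen; measures binding of labelled protein to compounds printed on the slide; score merges feature fluorescence at 667 nm with signal-to-noise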
[8] = probe aNog binding to arrayed compounds – biochemical, biotinylated probe, 635/667 nm fluorescence, primary screen (AID 1115); conditions: small-molecule microarray, higher = more signal;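 also: probe is biotinylated aNog protein used at 0.15 µg/mL for 1 h at 4 C; z-score combines 667 nm fluorescence of each spot with its signal to noise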
[9] = biological target: Torsin-1A-interacting protein 1 (Homo sapiens) (UniProt Q5JTV8); assay: compound microarray binding of lysate hLAP1 – cell lysate, small-molecule microarray, COS7 lysate, 635/667 nm fluorescence, primary screen (AID 1116); conditions: 635 nm fluorescence, higher = more signal
[10] = biological target: Alpha-bungarotoxin (Bungarus multicinctus) (UniProt P60615); assay: compounds binding labelled alpha-BTX control protein – biochemical, small-molecule microarray, Alexa647 label, 635/667 nm fluorescence, artefact control for SMM control protein annotation, profiling panel (AID 1117); conditions: alpha-BTX-A647 binding fluorescence, higher = more signal
[11] = biological target: Albumin (Bos taurus) (UniProt P02769); assay: compounds binding labelled BSA control protein – biochemical, small-molecule microarray, Alexa647 label, 635/667 nm fluorescence, artefact control for SMM control protein annotation, profiling panel (AID 1118); conditions: BSA-A647 binding, fluorescence 635 nm, higher = more signal;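 also: score merges 667 nm emission intensity and signal-to-noise per printed compound spot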
[12] = probe aXIP binding to arrayed compounds – biochemical, NeuroSMM set, 635/667 nm fluorescence, primary screen (AID 1119); conditions: small-molecule microarray, higher = more signal, called active from +8 up or from −8 down;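 also: probe is the protein aXip251-270 applied at 1 µg/mL to compound-printed slides; binding of probe to printed compounds measured as 667 nm fluorescence plus signal to noise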
[13] = probe aNOTCH3 binding on compound microarray – biochemical, small-molecule microarray, 635/667 nm fluorescence, primary screen (AID 1120); conditions: higher = more signal;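 also: probe is a biotin-tagged antibody raised against NOTCH3 rather than NOTCH3 protein; score merges spot fluorescence near 667 nm with spot signal to noise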
[14] = probe aNOTCH2 binding on compound microarray – biochemical, small-molecule microarray, 635/667 nm fluorescence, primary screen (AID 1121); conditions: higher = more signal;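 also: score merges feature fluorescence read at 667 nm with its signal to noise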
[15] = biological target: Carbonic anhydrase 2 (Homo sapiens) (UniProt P00918); assay: compounds binding carbonic anhydrase 2 – biochemical, small-molecule microarray, Alexa647-labelled CAII, profiling panel (AID 1122); conditions: CAII-A647 binding fluorescence, higher = more signal
[16] = COS7 lysate on small-molecule microarray, probe aHis, 635 nm (AID 1123); conditions: COS7 cell lysate, fluorescence, higher = more signal;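 also: z-score combines 667nm fluorescence intensity with signal-to-noise per printed compound spot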
[17] = probe aLAP1 signal on lysate-treated microarray – cell lysate, small-molecule microarray, COS7 lysate, primary screen (AID 1124); conditions: probe aLAP1, fluorescence, higher = more signal;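 also: lysate comes from COS7 cells expressing LAP1 and is applied at 0.3 µg/mL; score merges spot fluorescence near 667 nm with signal-to-noise over triplicate slides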
[18] = system: Sam68 (KHDRBS1); assay: compounds binding KHDRBS1 protein – biochemical, small-molecule microarray, 635 nm fluorescence, primary screen (AID 1125); conditions: higher = more signal;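 also: score merges 667 nm channel intensity with signal to noise over triplicate slides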
[19] = system: Chordin-like protein 2 (CHRDL2); assay: compounds binding chordin-like 2 – biochemical, small-molecule microarray, 635 nm fluorescence, primary screen (AID 1126); conditions: fluorescence 635 nm, higher = more signal;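 also: printed compound slides probed with Chrdl2 protein at 4 µg/mL for 1 h at 4 C; score merges 667 nm emission intensity with signal to noise over three replicate slides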
[20] = biological target: Concanavalin-A (Canavalia ensiformis) (UniProt P02866); assay: compounds binding concanavalin A lectin – biochemical, small-molecule microarray, Alexa647 label, 635 nm, artefact control for SMM control protein annotation, primary screen (AID 1127); conditions: ConA-A647 binding fluorescence, higher = more signal;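 also: z combines 667 nm emission intensity with signal-to-noise across three replicate slides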
Concanavalin-A (Canavalia ensiformis), sequence (P02866 whole entry, looked up): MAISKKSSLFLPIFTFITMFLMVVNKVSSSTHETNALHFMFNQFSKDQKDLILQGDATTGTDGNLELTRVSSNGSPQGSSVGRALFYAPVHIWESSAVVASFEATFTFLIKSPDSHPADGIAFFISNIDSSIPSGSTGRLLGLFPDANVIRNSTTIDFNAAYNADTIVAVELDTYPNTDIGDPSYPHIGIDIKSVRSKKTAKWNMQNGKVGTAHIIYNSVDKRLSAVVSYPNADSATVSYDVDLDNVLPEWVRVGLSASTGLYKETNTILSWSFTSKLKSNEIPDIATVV

Albumin (Bos taurus), sequence (P02769 whole entry, looked up): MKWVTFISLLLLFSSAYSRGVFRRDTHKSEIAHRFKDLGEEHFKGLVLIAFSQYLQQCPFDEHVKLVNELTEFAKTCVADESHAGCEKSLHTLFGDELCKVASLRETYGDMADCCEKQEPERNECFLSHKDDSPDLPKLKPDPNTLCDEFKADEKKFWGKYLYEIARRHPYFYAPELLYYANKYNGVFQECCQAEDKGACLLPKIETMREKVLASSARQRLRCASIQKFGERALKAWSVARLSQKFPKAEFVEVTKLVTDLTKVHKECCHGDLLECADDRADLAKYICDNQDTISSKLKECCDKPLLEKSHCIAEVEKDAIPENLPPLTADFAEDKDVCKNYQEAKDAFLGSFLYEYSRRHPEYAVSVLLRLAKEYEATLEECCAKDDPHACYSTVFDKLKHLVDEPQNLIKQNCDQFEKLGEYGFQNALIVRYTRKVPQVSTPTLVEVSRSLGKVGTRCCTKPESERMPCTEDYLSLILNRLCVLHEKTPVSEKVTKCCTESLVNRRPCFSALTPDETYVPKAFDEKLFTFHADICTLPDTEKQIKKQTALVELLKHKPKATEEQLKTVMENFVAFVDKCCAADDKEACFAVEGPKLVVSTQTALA
Torsin-1A-interacting protein 1 (Homo sapiens), sequence (Q5JTV8 whole entry, looked up): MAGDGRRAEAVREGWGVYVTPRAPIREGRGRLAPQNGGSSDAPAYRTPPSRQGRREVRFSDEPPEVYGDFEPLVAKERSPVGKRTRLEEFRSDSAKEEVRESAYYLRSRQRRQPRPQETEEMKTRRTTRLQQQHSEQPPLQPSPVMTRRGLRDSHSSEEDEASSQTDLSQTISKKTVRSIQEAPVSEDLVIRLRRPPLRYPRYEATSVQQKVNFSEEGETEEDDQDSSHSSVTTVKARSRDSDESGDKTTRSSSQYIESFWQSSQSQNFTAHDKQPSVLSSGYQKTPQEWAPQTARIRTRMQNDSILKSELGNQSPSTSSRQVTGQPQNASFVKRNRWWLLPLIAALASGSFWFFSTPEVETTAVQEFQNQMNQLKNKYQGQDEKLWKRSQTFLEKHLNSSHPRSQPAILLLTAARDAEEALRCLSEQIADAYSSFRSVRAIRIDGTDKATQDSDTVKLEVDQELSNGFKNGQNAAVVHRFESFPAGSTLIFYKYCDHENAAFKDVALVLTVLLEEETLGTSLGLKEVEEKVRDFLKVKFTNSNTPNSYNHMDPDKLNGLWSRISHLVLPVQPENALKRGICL
Left-right determination factor 2 (Homo sapiens), sequence (O00292 whole entry, looked up): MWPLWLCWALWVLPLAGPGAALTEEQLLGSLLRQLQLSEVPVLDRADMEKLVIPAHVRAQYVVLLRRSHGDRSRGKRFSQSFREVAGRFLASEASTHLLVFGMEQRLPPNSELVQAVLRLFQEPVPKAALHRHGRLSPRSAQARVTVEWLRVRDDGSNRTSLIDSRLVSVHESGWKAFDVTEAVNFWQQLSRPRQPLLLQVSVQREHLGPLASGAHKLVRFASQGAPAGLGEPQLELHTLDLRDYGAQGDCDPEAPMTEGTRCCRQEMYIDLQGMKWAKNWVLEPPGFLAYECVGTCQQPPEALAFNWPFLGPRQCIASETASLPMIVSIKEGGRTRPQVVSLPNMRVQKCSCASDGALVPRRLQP
Alpha-bungarotoxin (Bungarus multicinctus), sequence (P60615 whole entry, looked up): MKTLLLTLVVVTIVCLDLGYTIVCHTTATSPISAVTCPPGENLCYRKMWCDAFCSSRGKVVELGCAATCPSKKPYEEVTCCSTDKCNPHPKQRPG

SMILES	composite z-score [1]	z-score [2]	composite z-score [3]	composite z-score [4]	composite z-score [5]	composite z-score [6]	composite z-score [7]	composite z-score [8]	composite z-score [9]	composite z-score [10]	composite z-score [11]	composite Z-score [12]	composite z-score [13]	composite z-score [14]	composite z-score [15]	composite z-score [16]	composite z-score [17]	composite z-score [18]	composite z-score [19]	composite z-score [20]
C=C/C=C/[C@@H]1C(=C)CN([C@@H](Cc2ccccc2)C(=O)OC)[C@H]1[C@@H](O)Cc1ccccc1	1.17	-0.622	0.201	0.241	-0.547	-0.107	-0.138	0.0924	0.309	0.325	0.0797	0.3 (inactive)	-0.0343	-0.115	0.311	1.07	0.137	1.09	0.177	0.861
COCC(=C=CC[C@@H](O)c1cccc(OCCO)c1)CCO	0.328	0.22	-0.313	0.32	0.281	0.129	-0.372	-0.0987	0.69	1.73	0.682	0.0124 (inactive)	-0.0293	0.011	0.708	0.562	1.41	0.381	-0.325	0.856
COCC(=C=CC[C@H](O)c1cccc(OCCO)c1)C[C@H](O)COCc1ccccc1	0.768	-0.754	-0.35	-0.238	-0.135	0.0037	0.191	-0.0863	1.58	-0.363	0.484	-0.141 (inactive)	0.187	0.104	0.742	2.13	0.66	0.938	-0.227	-0.564
CCOC(=O)C1=CCN(S(=O)(=O)c2ccc(C)cc2)C1c1ccccc1 (stereo not given)	0.666	-3.27	0.564	-0.263	-0.197	-0.0346	0.0204	0.46	0.553	0.848	1.02	0.728 (inactive)	0.0836	-0.0607	0.685	1.69	0.709	1.08	0.132	1.14
COc1cc2c(cc1O)C(c1ccc(CN3CCCC3)cc1)N(C)CC2 (stereo not given)	-1.7	-1.02	0.351	0.571	0.673	-0.173	-0.359	0.452	-0.862	0.0735	0.462	0.142 (inactive)	-0.173	-0.127	0.359	-0.138	2.24	-0.645	-1.26	0.113
Cc1ccc(F)cc1S(=O)(=O)N[C@@H]1CCN(Cc2cccc3[nH]ccc23)C1	-0.0347	-1.57	0.682	-0.517	-1.03	-0.0685	-0.153	-0.492	0.852	0.111	-0.864	-1.15 (inactive)	0.0749	-0.154	0.708	-0.339	0.136	0.289	1.23	0.249
COc1ccc(C#Cc2ccc3c(c2)[C@]2(C(=O)N3)[C@H](C(=O)Nc3nc4ccccc4s3)[C@H]3C(=O)O[C@H](c4ccccc4)[C@H](c4ccccc4)N3[C@@H]2c2ccccc2OCCO)cc1	1.18	-1.67	0.282	1.55	0.436	-0.0685	-0.282	-0.273	0.471	1.02	0.656	0.0221 (inactive)	0.0942	-0.149	0.564	1.46	0.476	1.25	-0.0198	1.13
C=C(COC)/C(=C/C[C@@H](OC(=O)c1ccncc1)c1ccccc1OCCO)c1cc(C(=O)OC)ccc1OC	-0.553	-2.5	-0.934	-0.188	-0.66	-0.107	-0.0849	0.0471	0.332	-0.626	0.247	-0.476 (inactive)	-0.171	-0.132	0.803	0.107	0.748	-0.227	-1.12	-0.71
O=C(N1CCOCC1)[C@@]1(CCS(=O)(=O)c2ccccc2)N=C(c2ccc(OCCCO)cc2)O[C@H]1c1ccccc1	1.1	-0.892	-0.563	2.58	1.33	-0.0084	-0.0441	-0.273	1.85	2.84	1.06	0.55 (inactive)	0.211	0.0228	0.853	3.1	-0.152	1.31	-0.56	1.2
[N-]=[N+]=NCc1ccccc1C[C@]1(C(=O)N2CCOCC2)COC(c2ccc(OCCCO)cc2)=N1	1.01	-1.54	-0.305	2.35	0.822	0.168	0.0326	1.87	2.22	0.326	0.754	-0.592 (inactive)	0.139	0.126	0.71	0.969	0.262	1.22	-0.202	0.468
CCCCC=C[C@@H](NC(=O)c1ccccc1)c1ccccc1	1.38	1.02	-0.174	1.87	1.28	-0.0229	-0.253	-0.578	0.206	0.448	0.943	-0.176 (inactive)	0.354	-0.0785	0.561	2.62	0.172	1.26	-0.621	1.08
